Screening data (PubChem)
DT40 TDP1 CPT – growth inhibition of DT40 Tdp1-/-;hTDP1 cells with camptothecin (screen for TDP1 inhibitors) | AID 686979 | 12% of 420,000 active | Potency, µM (top dose mostly 46.2 µM), without a hit: at the top dose activity change, negative = growth inhibition, usual class: inhibitors | chicken DT40 Tdp1-/-;hTDP1 cells + 20 nM CPT, ATP luminescence, 48 h; also: nearly all actives have a fitted effect of over 55% in size
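Chicken DT40 Tdp1-/- cells stably complemented with human TDP1 were seeded at 400 cells/well in medium containing 20 nM camptothecin, exposed to pin-transferred compounds, and grown at 37 °C for at least 48 hr. Viability was read as ATP luminescence.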
VP16 counter – counter-screen for ROR gamma inhibitors: Gal4-VP16 reporter. Drosophila S2 Gal4-VP16 UAS-luciferase, luminescence, 20 h. Potency, µM (titrated, usually from 53.6 µM), for the others: at the top dose activity, negative = inhibition, hits mostly inhibitors. 3.5% of 310,000 active. AID 2546;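 also: Gal4-VP16 expression switched on by copper sulfate through the metallothionein promoter; nearly all actives have a fitted effect of over 50% in size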
TDP1 inh – TDP1 (human) enzyme inhibition | Q9NUW8 | recombinant TDP1, AlphaScreen DNA substrate cleavage | Potency, µM (doses to about 130 µM), without a hit: at the highest dose activity change, negative = inhibition, hits mostly inhibitors | 0.28% of 350,000 active; also: nearly all actives have a fitted effect of over 40% in size
Target sequence (Q9NUW8 whole entry, looked up): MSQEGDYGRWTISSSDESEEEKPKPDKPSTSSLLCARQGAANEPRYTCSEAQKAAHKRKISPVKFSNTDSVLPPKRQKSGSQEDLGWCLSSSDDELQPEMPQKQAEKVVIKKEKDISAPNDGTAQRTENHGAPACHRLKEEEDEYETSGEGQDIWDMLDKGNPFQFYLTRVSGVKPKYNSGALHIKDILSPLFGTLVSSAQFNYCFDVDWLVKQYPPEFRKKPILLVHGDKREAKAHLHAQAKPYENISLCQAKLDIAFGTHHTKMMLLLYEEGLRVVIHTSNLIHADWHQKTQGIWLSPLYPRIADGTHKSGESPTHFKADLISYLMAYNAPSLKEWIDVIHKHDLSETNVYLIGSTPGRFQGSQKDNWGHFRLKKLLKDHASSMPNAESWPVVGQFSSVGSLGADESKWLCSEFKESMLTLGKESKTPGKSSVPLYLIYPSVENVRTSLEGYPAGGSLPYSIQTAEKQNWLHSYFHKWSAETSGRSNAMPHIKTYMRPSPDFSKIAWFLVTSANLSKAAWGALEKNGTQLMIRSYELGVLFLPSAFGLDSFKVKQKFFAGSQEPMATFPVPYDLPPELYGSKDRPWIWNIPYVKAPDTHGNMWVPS
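Enzyme-compound mixtures sat 15 min at room temperature, followed by a 5 min reaction with 15 nM final substrate and 10 min with AlphaScreen beads. Recombinant human Tdp1 was used at 1 nM final.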
RORg inh – inhibitors of mouse ROR gamma transcriptional activity | Drosophila S2 Gal4-RORgamma UAS-luciferase reporter, 20 h | Potency, µM (doses to about 53.6 µM), for inactives: top-dose activity change, negative = inhibition, actives largely listed as inhibitors | 5.4% of 310,000 active; also: nearly all actives have a fitted effect of over 60% in size
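Luciferase reporter read in Schneider cells carrying Gal4-RORγ (mouse) and UAS-Photinus luciferase; cells given compound 1 h before 700 uM copper sulfate induction, then incubated 20 h at ambient temperature.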
DT40 TDP1 no CPT – qHTS for Inhibitors of human tyrosyl-DNA phosphodiesterase 1 (TDP1): qHTS in cells in absence of CPT; DT40 Tdp1-/- hTDP1 cells, no CPT, ATP luminescence, 48 h; Potency, µM (top dose mostly 46.2 µM), inactives show at the top dose activity change, negative = growth inhibition, usual class: inhibitors; 15% of 420,000 active; also: nearly all actives have a fitted effect of over 55% in size
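Cells were dispensed at 400 per well, compounds added by pin tool, plates incubated ≥48 hr at 37 °C, then CellTiter-Glo added for 30 min at room temperature before luminescence reading. Line: DT40 Tdp1-/- complemented with hTDP1; camptothecin omitted.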
* hit, by the source's call; [ ] = dose if it differs, or a comment. Compounds with a hit are over-represented: about 19% of the library has one in this group of screens. Calls follow the shape of the dose curve; as a rule, active = well fitted curve in the direction sought with a large enough effect; inconclusive = small, poorly fitted or top-dose-only effect, or another doubt; inactive = no such curve, though single readings can be large; an effect the other way counts as inactive or inconclusive. % is scaled to controls: 0 for no effect and ±100 for the full control effect; potency is read from the fitted curve at half-maximal effect.

`CC(=O)Nc1ccc(NC(=O)C(C)OC(=O)CC2CCCC2)cc1` (centres undefined) gave DT40 TDP1 CPT 4% and DT40 TDP1 no CPT -11%.
For COc1ccc(C2CC(c3ccccc3)=NN2S(=O)(=O)c2ccccc2)c(OC)c1 (centres undefined) the results were DT40 TDP1 CPT inconclusive, VP16 counter -2%, TDP1 inh 5%, RORg inh 27% and DT40 TDP1 no CPT 21µM*.
O=C(NCCN1CCCCC1)c1ccc(Cn2c(SCc3ccc(F)cc3)nc3cccnc32)cc1 was read as DT40 TDP1 CPT inconclusive, TDP1 inh -1% and DT40 TDP1 no CPT inconclusive.
CCOC(=O)CCc1c(C)c2cc3c(c(C)c2oc1=O)OCN(CCc1ccccc1OC)C3 was read as DT40 TDP1 CPT 29µM*, TDP1 inh 5% and DT40 TDP1 no CPT inconclusive.
CCCc1[nH]n(-c2ccc(F)cc2)c(=O)c1C=Nc1cccc(F)c1 was read as DT40 TDP1 CPT 6.5µM*, VP16 counter -13%, TDP1 inh 0%, RORg inh 11% and DT40 TDP1 no CPT 6.5µM*.
Screening COc1ccc(NC(=O)c2cccc(OC(F)F)c2)cc1Cl returned DT40 TDP1 CPT -3%, VP16 counter 17%, TDP1 inh 7%, RORg inh 23% and DT40 TDP1 no CPT -25%.
For CCOc1ccc(Cl)cc1/C=N/NC(=O)CNC(=O)c1ccccc1 the results were DT40 TDP1 CPT -12%, VP16 counter 5%, TDP1 inh 0%, RORg inh 6% and DT40 TDP1 no CPT -24%.
`CC(C)[C@@H](C(=O)N1CCN(Cc2ccc3c(c2)OCO3)CC1)n1nnc2ccccc2c1=O` gave DT40 TDP1 CPT 21µM*, VP16 counter -3%, TDP1 inh 4%, RORg inh -1% and DT40 TDP1 no CPT 13µM*.
O=C(NCCO)c1ccc(Cl)c(Cl)c1 was read as DT40 TDP1 CPT -15%, VP16 counter 1%, TDP1 inh 4%, RORg inh -21% and DT40 TDP1 no CPT -14%.
Screening CSc1ccccc1NC(=S)NCc1ccc(Cl)cc1 returned DT40 TDP1 CPT -2%, VP16 counter 11µM*, TDP1 inh 7%[56.1 µM], RORg inh 7.1µM* and DT40 TDP1 no CPT -1%.
Cn1c(-c2ccccc2)cnc1NCc1ccc(F)cc1 was read as DT40 TDP1 CPT inconclusive, VP16 counter 2%, RORg inh -42% and DT40 TDP1 no CPT inconclusive.
`O=C(NCc1nc2ccccc2[nH]1)C1CCCCC1` gave DT40 TDP1 CPT 6%, VP16 counter -8%, TDP1 inh 4%, RORg inh 9% and DT40 TDP1 no CPT -22%.
Screening Cc1cc(C)nc(SC2CC(=O)N(c3ccc(C)c(C)c3)C2=O)n1 (centres undefined) returned DT40 TDP1 CPT inconclusive, VP16 counter -2%, TDP1 inh 1%, RORg inh 1% and DT40 TDP1 no CPT 15µM*.
CC(C)c1nc2sc3c(=S)nc[nH]c3c2c2c1CCC2 was read as DT40 TDP1 CPT inconclusive, VP16 counter inconclusive, TDP1 inh -3%, RORg inh 3.2µM* and DT40 TDP1 no CPT 23µM*.
Cn1c(=O)n(CCCc2ccccc2)c(=O)c2c1nc1n2CCN1c1ccccc1 was read as DT40 TDP1 CPT 7.3µM*, TDP1 inh 4% and DT40 TDP1 no CPT 6.5µM*.
For CC(NC(=O)c1ccc2c(c1)CCN2S(C)(=O)=O)c1ccccc1 (centres undefined) the results were DT40 TDP1 CPT inconclusive, TDP1 inh 2% and DT40 TDP1 no CPT inconclusive.
Screening Cc1cc(C)cc(-n2ccnc2SCC(=O)Nc2ccc(C)c(Cl)c2)c1 returned DT40 TDP1 CPT 16µM*, TDP1 inh 8% and DT40 TDP1 no CPT 18µM*.
CCOC(=O)c1cc(C#N)c(SC(C(=O)N2CCCCC2)c2ccccc2)nc1C (centres undefined) was read as DT40 TDP1 CPT inconclusive and DT40 TDP1 no CPT 10µM*.
Screening CCOc1cc2nc(-c3ccc(OC)c(OC)c3)nc(NCCCN3CCOCC3)c2cc1OC returned DT40 TDP1 CPT inconclusive, VP16 counter -18%, TDP1 inh 2%, RORg inh inconclusive and DT40 TDP1 no CPT 21µM*.
For Cc1ccccc1-c1cc(C(=O)NCc2ccc(OC(F)(F)F)cc2)nn1CC1CC(c2cccc([N+](=O)[O-])c2)=NO1 (centres undefined) the results were DT40 TDP1 CPT 16µM*, TDP1 inh 3% and DT40 TDP1 no CPT 18µM*.
Screening O=C(Nc1cccnc1)c1ccc(S(=O)(=O)c2ccc(Cl)cc2)cc1 returned DT40 TDP1 CPT inconclusive, VP16 counter inconclusive, TDP1 inh 5%, RORg inh inconclusive and DT40 TDP1 no CPT 23µM*.
`COc1cc2c(cc1OC)C1OC(c3ccsc3)(C2)Oc2cc(C)oc(=O)c21` (centres undefined) gave VP16 counter -4%[10 µM] and RORg inh 3%[10 µM].
CCOC(=O)C1CCN(C(=O)Nc2ccc3c(c2)nc(C)n3C)CC1 was read as DT40 TDP1 CPT -3%, VP16 counter -8%, TDP1 inh 5%, RORg inh 0% and DT40 TDP1 no CPT 2%.
`CCOC(=O)c1cc(C(=O)OCC)cc(-n2cc(O)c(C(=O)OCC)n2)c1` gave DT40 TDP1 CPT inconclusive, VP16 counter 11µM*, TDP1 inh -8%, RORg inh inconclusive and DT40 TDP1 no CPT inconclusive.
CCOC(=O)c1c(C)[nH]c(C(=O)COC(=O)Cn2cc(C(F)(F)F)ccc2=O)c1C was read as DT40 TDP1 CPT -21%, TDP1 inh 1% and DT40 TDP1 no CPT 10%.
`COC(=O)c1ccc(CNCC(=O)Nc2ccc(C(=O)OC)cc2)cc1` gave DT40 TDP1 CPT inconclusive, VP16 counter -10%, TDP1 inh -4%, RORg inh 5% and DT40 TDP1 no CPT 10%.
Cc1occc1C(=O)NC(C)C(C)(C)C (centres undefined) was read as DT40 TDP1 CPT 3%, VP16 counter 17%, TDP1 inh 5%, RORg inh 12% and DT40 TDP1 no CPT -14%.
Fc1ccccc1/C=N/Nc1nc(-c2ccccn2)nc2ccccc12 was read as VP16 counter 0.5µM* and RORg inh 0.25µM*.
`Cc1ccc(CNC(=O)CSc2nc(N3CCCCC3)nc(N3CCCCC3)n2)cc1` gave DT40 TDP1 CPT 21µM*, VP16 counter 7%[0.365 µM], TDP1 inh 0%, RORg inh inconclusive and DT40 TDP1 no CPT 23µM*.
CCCCn1nnnc1C(c1ccccc1)N1CCN(c2ccccn2)CC1 (centres undefined) was read as DT40 TDP1 CPT -46% and DT40 TDP1 no CPT 16µM*.
